What is called AC50 is the concentration at which the activity in the assay is half-maximal.

Assay [1] deals with Estrogen receptor (Homo sapiens) (UniProt P03372). Put plainly: ATG_ERa_TRANS: Attagene TRANS-FACTORIAL HepG2 Assay for human Estrogen Receptor alpha (ERa) (AID 2282970). The conditions noted are these: HepG2 Attagene TRANS ERa GAL4 reporter, mRNA. Summed up:
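Liver-derived HepG2 cells expressing chimeric nuclear receptor-Gal4 proteins from transient transfection were exposed for 24 hours. Gain of reporter mRNA signal versus DMSO, read by capillary electrophoresis of FAM-labelled PCR products, was recorded.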

In assay [2] the target is X-box-binding protein 1 (Homo sapiens) (UniProt P17861). Kind of assay: ATG_Xbp1_CIS: Attagene CIS-FACTORIAL HepG2 Assay for human X-box Binding Protein 1 (XBP1) (AID 2282972; active = hit-call score of the fitted dose curve at least 0.9, where 1 is the maximum; inactive = score below 0.9). To be noted: HepG2 XBP1 cis-element reporter, Attagene multiplex; actives raise or lower the signal. Summed up: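 Multiplexed cis-reporter readout in transfected HepG2 liver cells. Exposure lasted 24 hours. Activity in either direction was fitted against DMSO as negative control and baseline.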

For assay [3], the target named is Androgen receptor (Homo sapiens) (UniProt P10275). Put plainly: ATG_AR_TRANS: Attagene TRANS-FACTORIAL HepG2 Assay for human Androgen Receptor (AR) (AID 2282973). To be noted: HepG2 Attagene TRANS-FACTORIAL AR reporter transcription. Summed up: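 Steps: transfect HepG2 with multiple GAL4-UAS reporter transcription units (TRANS format, exogenous NR-Gal4 protein); dose 24 h; isolate RNA, reverse-transcribe, PCR-amplify, FAM-label, HpaI-digest; resolve by capillary electrophoresis. Positive direction vs DMSO.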

Assay [4] is described as follows: ATG_M_19_TRANS: Attagene TRANS-FACTORIAL HepG2 Assay for M19 Transcription Factor (Internal Marker) (AID 2282974). The conditions noted are these: HepG2 Attagene TRANS-FACTORIAL M19 internal marker reporter. Summed up: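 Background-control readout: after 24 h chemical exposure of transfected HepG2 carrying GAL4-driven reporter units, RNA was reverse-transcribed, amplified, fluorescently labeled and sized by capillary electrophoresis; gain-of-signal fit against DMSO.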

Assay [5] in a line: ATG_GAL4_TRANS: Attagene TRANS-FACTORIAL HepG2 Assay for GAL4 (Internal Marker) (AID 2282976). To be noted: HepG2 Attagene TRANS GAL4 internal marker reporter. Summed up:
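First, HepG2 cells were transfected with reporter units under GAL4-UAS control. Next, they were treated with chemical for 24 h. Finally, RNA was reverse-transcribed, PCR-amplified, FAM-labelled and resolved by capillary electrophoresis, with induction scored against DMSO.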

The target in assay [6] is Bile acid receptor (Homo sapiens) (UniProt Q96RI1). Kind of assay: ATG_FXR_TRANS: Attagene TRANS-FACTORIAL HepG2 Assay for Farnesoid X Receptor (FXR) (AID 2282979).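 Also: hits raise reporter mRNA above DMSO so AC50 marks FXR activation.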 To be noted: HepG2 Attagene TRANS FXR-GAL4 reporter transcription. In short, it runs like this: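 Transient transfection of HepG2 with multiplexed GAL4-UAS reporter units; exogenous FXR-GAL4 chimera. Dose 24 h → TriZol RNA → oligo(dT) RT → PCR, 6-FAM primer extension, HpaI cut → CE. Gain vs DMSO.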

Assay [7] addresses Hepatocyte nuclear factor 4-alpha (Homo sapiens) (UniProt P41235). Kind of assay: ATG_HNF4a_TRANS: Attagene TRANS-FACTORIAL HepG2 Assay for human Hepatocyte Nuclear Factor 4 alpha (HNF4a) (AID 2282982). To be noted: HepG2 HNF4a transactivation reporter, mRNA readout. In short, it runs like this: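 Using HepG2 liver cells transfected with GAL4-UAS reporter units, chemical-induced mRNA increases were assessed after 24 hours. Fluorescent RT-PCR fragments were separated by capillary electrophoresis and compared with DMSO negative controls.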

A short description of assay [8]: ATG_M_06_TRANS: Attagene TRANS-FACTORIAL HepG2 Assay for M06 Transcription Factor (Internal Marker) (AID 2282983).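 Also: reporter transcript level by RT-PCR then capillary electrophoresis fluorescence.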 To be noted: HepG2 Attagene TRANS M06 internal marker reporter. Summed up:
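Background control endpoint: reporter mRNA from transiently transfected HepG2 after 24 h dosing, detected by RT-PCR with capillary electrophoresis fluorescence. Analysed for gain versus DMSO.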

The target in assay [9] is Nuclear receptor subfamily 4 group A member 2 (Homo sapiens) (UniProt P43354). Put plainly: ATG_NURR1_TRANS: Attagene TRANS-FACTORIAL HepG2 Assay for human Nuclear Receptor Related Protein 1 (NURR1) (AID 2282985). To be noted: HepG2 Attagene TRANS reporter, mRNA readout. Summed up:
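Chimeric NR-Gal4 proteins were expressed in human HepG2 cells bearing GAL4-UAS reporter units, and induced reporter mRNA was quantified 24 h post-dosing by RT-PCR and capillary electrophoresis.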

Assay [10] has as its target Transcriptional activator Myb (Homo sapiens) (UniProt P10242). Kind of assay: ATG_Myb_CIS: Attagene CIS-FACTORIAL HepG2 Assay for human Myeloblastosis (Myb) Proto-Oncogene Transcription Factor (AID 2282986; active = hit-call score of the fitted dose curve at least 0.9, where 1 is the maximum; inactive = score below 0.9). The conditions noted are these: HepG2 Attagene CIS-FACTORIAL Myb reporter transcription; actives raise or lower the signal. Summed up:
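Reporter mRNA is quantified by RT-PCR and capillary electrophoresis 24 h after dosing HepG2 cells transfected with cis-regulated reporter units, which track endogenous transcription factor activity. Gain and loss of signal are fitted versus DMSO baseline.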

The target of assay [11] is Nuclear respiratory factor 1 (Homo sapiens) (UniProt Q16656). Kind of assay: ATG_NRF1_CIS: Attagene CIS-FACTORIAL HepG2 Assay for human Nuclear Respiratory Factor 1 (NRF1) Orphan Gene (AID 2282987; active = hit-call score of the fitted dose curve at least 0.9, where 1 is the maximum; inactive = score below 0.9). To be noted: HepG2 NRF1 cis-element reporter, Attagene multiplex; actives raise or lower the signal. Summed up: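 Endogenous NRF1-driven reporter transcription in transfected HepG2 cells after 24 h treatment. Readout: RT-PCR products, 6-FAM labelled and resolved by capillary electrophoresis; changes fitted both directions relative to DMSO.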

Assay [12] can be described thus: ATG_NFI_CIS: Attagene CIS-FACTORIAL HepG2 Assay for human Nuclear Factor I (NFI) (AID 2282989; active = hit-call score of the fitted dose curve at least 0.9, where 1 is the maximum; inactive = score below 0.9). The conditions noted are these: HepG2 cis-regulatory reporter, NFI response element transcription; actives raise or lower the signal. In short, it runs like this: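 Cells: human liver HepG2, transiently transfected with promoter-regulated reporter transcription units. Exposure 24 h. Detection: fluorescent RT-PCR products separated by capillary electrophoresis, normalised to DMSO negative control.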

In assay [13] the target is Myc proto-oncogene protein (Homo sapiens) (UniProt P01106). Kind of assay: ATG_Myc_CIS: Attagene CIS-FACTORIAL HepG2 Assay for human Myelocytomatosis (Myc) Proto-Oncogene Transcription Factor (AID 2282990; active = hit-call score of the fitted dose curve at least 0.9, where 1 is the maximum; inactive = score below 0.9). To be noted: HepG2, Attagene cis-reporter transcription factor activity; actives raise or lower the signal. Summed up: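 HepG2 cells transiently transfected with multiple cis-promoter-driven reporter transcription units, so endogenous TF activity is read. After 24 h compound exposure, reporter mRNA was quantified by RT-PCR, 6-FAM labelling, HpaI digestion and capillary electrophoresis; bidirectional fit versus DMSO.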

For assay [14], the target named is Glucocorticoid receptor (Homo sapiens) (UniProt P04150). Put plainly: ATG_GR_TRANS: Attagene TRANS-FACTORIAL HepG2 Assay for human Glucocorticoid Receptor (GR) (AID 2282978).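 Also: activators score as hits since higher reporter transcript over DMSO is fitted.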 The conditions noted are these: HepG2 Attagene TRANS GR reporter, mRNA transcription. Summed up:
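Readout is reporter transcript from a chimeric GR-Gal4 acting on GAL4-UAS in transfected human HepG2 liver cells after 24 h exposure, quantified by RT-PCR and capillary electrophoresis. Activation fitted upward against DMSO.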

The target of assay [15] is Oxysterols receptor LXR-alpha (Homo sapiens) (UniProt Q13133). Put plainly: ATG_LXRa_TRANS: Attagene TRANS-FACTORIAL HepG2 Assay for human Liver X Receptor alpha (LXRa) (AID 2282980). The conditions noted are these: HepG2 Attagene TRANS reporter, LXRa transactivation. In short, it runs like this:
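Transfect HepG2 with GAL4-UAS multiplex reporter constructs (TRANS format, chimeric receptor-GAL4); treat 24 h; extract RNA, reverse-transcribe, PCR-amplify, FAM-label, HpaI-digest; resolve fragments by capillary electrophoresis. Upward response vs DMSO.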

A short description of assay [16]: ATG_M_32_TRANS: Attagene TRANS-FACTORIAL HepG2 Assay for M32 Transcription Factor (Internal Marker) (AID 2282984).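 Also: transcript level of a background control reporter unit measured by RT-PCR and capillary electrophoresis.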 To be noted: HepG2 Attagene TRANS M32 internal marker reporter. In short, it runs like this: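 Fluorescence-detected mRNA induction, HepG2 liver cells, 24 h after dosing. Multiple GAL4-UAS reporter units introduced by transient transfection; background-control endpoint analysed for gain of signal against DMSO.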

Assay [17] has as its target Estrogen-related receptor gamma (Homo sapiens) (UniProt P62508). Kind of assay: ATG_ERRg_TRANS: Attagene TRANS-FACTORIAL HepG2 Assay for human Estrogen-Related Receptor gamma (ERRg) (AID 2282977).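 Also: hits increase reporter signal over DMSO so potencies reflect activators.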 The conditions noted are these: HepG2 Attagene TRANS reporter, ERRg transactivation. Summed up: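 Readout: fluorescent reporter-mRNA fragments resolved by capillary electrophoresis after RT-PCR and HpaI cut. Cells: transiently transfected HepG2 carrying GAL4-UAS reporters driven by exogenous NR-Gal4 chimeras, dosed 24 h. Activity fitted upward relative to DMSO baseline.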

Assay [18] concerns the target Steroid hormone receptor ERR1 (Homo sapiens) (UniProt P11474). Kind of assay: ATG_ERRa_TRANS: Attagene TRANS-FACTORIAL HepG2 Assay for human Estrogen-Related Receptor alpha (ERRa) (AID 2282971). The conditions noted are these: HepG2 Attagene TRANS reporter, ERRa transactivation. In short, it runs like this: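 Reporter transcript induction was quantified by RT-PCR and capillary electrophoresis of FAM-labelled, HpaI-cut products after 24 h treatment of HepG2 cells carrying transiently transfected GAL4-UAS reporter units and an exogenous ERRa-Gal4 fusion; activity scored as increase over DMSO.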

For assay [19], the target named is Oxysterols receptor LXR-beta (Homo sapiens) (UniProt P55055). Kind of assay: ATG_LXRb_TRANS: Attagene TRANS-FACTORIAL HepG2 Assay for human Liver X Receptor beta (LXRb) (AID 2282981). The conditions noted are these: HepG2 Attagene TRANS GAL4-LXRb reporter, mRNA. In short, it runs like this:
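Liver-derived HepG2 cells transfected with Gal4-responsive reporters were dosed for 24 h. Activation was scored as rise in reporter mRNA, by RT-PCR and capillary electrophoresis, above DMSO baseline.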

Inconclusive results are not listed. The source made the active and inactive calls. The calls were made as follows, unless noted: active = hit-call score of the fitted dose curve at least 0.9, where 1 is the maximum; inconclusive = response in the unintended direction; inactive = score below 0.9.

X-box-binding protein 1 (Homo sapiens), sequence (P17861 whole entry, looked up): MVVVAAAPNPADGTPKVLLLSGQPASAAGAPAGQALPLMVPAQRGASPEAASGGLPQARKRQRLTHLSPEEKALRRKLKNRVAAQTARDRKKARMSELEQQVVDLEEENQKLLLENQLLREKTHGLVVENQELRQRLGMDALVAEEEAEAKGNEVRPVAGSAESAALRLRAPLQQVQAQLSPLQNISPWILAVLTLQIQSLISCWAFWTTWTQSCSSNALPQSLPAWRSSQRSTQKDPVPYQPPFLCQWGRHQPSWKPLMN
Nuclear respiratory factor 1 (Homo sapiens), sequence (Q16656 whole entry, looked up): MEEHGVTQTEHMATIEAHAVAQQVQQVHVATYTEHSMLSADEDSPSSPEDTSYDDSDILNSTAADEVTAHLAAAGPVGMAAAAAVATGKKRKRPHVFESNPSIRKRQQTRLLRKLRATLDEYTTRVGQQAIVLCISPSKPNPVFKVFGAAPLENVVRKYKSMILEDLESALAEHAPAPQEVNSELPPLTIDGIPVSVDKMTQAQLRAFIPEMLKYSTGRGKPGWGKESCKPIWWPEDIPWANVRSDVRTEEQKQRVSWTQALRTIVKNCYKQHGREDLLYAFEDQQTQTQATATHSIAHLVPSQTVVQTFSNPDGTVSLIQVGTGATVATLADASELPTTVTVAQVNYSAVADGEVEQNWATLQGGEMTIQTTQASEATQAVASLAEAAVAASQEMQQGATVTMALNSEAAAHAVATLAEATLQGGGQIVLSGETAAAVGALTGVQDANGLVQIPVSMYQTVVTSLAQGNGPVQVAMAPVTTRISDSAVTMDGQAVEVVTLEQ
Myc proto-oncogene protein (Homo sapiens), sequence (P01106 whole entry, looked up): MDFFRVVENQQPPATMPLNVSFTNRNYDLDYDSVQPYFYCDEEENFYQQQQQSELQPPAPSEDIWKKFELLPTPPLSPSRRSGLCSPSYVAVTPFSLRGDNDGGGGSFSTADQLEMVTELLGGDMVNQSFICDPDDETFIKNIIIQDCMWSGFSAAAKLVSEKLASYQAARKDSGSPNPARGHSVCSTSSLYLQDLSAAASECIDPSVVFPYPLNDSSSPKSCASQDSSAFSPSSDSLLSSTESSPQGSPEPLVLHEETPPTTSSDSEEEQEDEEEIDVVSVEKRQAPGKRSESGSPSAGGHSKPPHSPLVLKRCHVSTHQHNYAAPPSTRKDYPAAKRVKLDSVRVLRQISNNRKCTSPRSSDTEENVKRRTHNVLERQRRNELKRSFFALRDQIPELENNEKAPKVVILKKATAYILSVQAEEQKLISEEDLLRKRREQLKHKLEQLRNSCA
Glucocorticoid receptor (Homo sapiens), sequence (P04150 whole entry, looked up, the tested form may be a part): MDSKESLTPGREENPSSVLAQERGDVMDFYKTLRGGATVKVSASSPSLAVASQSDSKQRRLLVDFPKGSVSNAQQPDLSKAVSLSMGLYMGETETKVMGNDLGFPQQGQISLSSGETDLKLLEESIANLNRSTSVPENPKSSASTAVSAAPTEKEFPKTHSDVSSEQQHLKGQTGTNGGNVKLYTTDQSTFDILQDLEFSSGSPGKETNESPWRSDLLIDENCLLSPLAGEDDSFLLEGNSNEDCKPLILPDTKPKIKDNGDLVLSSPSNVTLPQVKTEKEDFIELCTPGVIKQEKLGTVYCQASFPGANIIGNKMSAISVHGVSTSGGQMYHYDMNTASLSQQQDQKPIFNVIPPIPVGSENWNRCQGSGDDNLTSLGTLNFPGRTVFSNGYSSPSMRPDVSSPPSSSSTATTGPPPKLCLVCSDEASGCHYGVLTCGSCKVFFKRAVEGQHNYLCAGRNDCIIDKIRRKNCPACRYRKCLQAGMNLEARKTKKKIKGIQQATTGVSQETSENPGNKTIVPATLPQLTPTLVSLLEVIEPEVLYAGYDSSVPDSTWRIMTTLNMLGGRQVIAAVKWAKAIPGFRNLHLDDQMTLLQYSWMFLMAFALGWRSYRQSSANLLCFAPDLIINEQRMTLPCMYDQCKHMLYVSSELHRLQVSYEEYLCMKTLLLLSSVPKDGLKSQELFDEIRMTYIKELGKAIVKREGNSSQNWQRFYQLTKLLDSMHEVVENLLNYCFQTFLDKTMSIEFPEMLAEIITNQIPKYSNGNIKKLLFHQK
Estrogen-related receptor gamma (Homo sapiens), sequence (P62508 whole entry, looked up, the tested form may be a part): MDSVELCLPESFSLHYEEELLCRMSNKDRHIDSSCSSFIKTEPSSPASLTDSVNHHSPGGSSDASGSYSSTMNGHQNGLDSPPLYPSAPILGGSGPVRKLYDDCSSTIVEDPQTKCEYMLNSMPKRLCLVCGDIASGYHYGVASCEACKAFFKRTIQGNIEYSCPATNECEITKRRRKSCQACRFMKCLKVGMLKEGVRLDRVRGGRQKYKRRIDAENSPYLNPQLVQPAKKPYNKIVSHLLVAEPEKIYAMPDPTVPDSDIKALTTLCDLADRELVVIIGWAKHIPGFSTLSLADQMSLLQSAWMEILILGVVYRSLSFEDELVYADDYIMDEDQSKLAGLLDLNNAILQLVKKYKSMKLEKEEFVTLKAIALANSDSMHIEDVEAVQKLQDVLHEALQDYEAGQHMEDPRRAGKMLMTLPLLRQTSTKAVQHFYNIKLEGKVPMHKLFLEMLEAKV
Transcriptional activator Myb (Homo sapiens), sequence (P10242 whole entry, looked up): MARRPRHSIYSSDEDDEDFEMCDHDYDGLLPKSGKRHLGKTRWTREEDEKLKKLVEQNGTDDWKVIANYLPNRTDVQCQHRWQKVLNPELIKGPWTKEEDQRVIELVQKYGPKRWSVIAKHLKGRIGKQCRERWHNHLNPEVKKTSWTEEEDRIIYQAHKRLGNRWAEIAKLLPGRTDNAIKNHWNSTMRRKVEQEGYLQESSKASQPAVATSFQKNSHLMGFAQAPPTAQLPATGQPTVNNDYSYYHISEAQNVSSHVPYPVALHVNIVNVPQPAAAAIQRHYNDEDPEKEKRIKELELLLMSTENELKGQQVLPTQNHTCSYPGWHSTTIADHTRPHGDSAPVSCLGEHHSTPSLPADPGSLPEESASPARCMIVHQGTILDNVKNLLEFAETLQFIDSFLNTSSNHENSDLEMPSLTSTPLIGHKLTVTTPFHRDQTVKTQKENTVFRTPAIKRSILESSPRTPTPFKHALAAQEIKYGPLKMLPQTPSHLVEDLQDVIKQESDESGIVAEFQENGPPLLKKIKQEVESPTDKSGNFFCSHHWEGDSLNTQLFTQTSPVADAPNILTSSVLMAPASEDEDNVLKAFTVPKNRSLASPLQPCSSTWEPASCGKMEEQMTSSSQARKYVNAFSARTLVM
Androgen receptor (Homo sapiens), sequence (P10275 whole entry, looked up, the tested form may be a part): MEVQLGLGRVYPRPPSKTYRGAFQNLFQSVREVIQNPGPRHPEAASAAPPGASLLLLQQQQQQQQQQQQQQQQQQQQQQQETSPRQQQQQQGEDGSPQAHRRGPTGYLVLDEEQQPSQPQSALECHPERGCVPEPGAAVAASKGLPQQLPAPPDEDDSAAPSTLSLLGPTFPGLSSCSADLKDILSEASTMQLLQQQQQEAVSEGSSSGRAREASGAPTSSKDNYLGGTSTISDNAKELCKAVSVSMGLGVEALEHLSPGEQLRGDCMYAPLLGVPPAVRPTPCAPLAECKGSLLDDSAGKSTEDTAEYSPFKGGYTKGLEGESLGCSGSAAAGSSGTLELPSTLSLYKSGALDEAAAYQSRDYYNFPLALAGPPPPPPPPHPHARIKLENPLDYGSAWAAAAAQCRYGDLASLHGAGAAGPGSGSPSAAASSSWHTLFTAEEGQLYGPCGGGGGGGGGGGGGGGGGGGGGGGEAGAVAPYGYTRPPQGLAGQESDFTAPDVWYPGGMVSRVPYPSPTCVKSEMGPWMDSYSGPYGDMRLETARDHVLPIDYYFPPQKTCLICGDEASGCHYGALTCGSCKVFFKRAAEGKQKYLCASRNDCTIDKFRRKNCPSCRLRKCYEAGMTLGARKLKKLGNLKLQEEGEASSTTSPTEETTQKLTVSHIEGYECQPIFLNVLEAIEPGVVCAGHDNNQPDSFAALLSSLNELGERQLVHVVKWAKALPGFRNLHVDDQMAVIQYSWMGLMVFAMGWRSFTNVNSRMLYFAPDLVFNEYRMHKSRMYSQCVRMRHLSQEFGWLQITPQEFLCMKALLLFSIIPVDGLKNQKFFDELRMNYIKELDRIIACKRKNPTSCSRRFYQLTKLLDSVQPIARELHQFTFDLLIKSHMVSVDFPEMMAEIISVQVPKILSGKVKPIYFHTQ
Estrogen receptor (Homo sapiens), sequence (P03372 whole entry, looked up, the tested form may be a part): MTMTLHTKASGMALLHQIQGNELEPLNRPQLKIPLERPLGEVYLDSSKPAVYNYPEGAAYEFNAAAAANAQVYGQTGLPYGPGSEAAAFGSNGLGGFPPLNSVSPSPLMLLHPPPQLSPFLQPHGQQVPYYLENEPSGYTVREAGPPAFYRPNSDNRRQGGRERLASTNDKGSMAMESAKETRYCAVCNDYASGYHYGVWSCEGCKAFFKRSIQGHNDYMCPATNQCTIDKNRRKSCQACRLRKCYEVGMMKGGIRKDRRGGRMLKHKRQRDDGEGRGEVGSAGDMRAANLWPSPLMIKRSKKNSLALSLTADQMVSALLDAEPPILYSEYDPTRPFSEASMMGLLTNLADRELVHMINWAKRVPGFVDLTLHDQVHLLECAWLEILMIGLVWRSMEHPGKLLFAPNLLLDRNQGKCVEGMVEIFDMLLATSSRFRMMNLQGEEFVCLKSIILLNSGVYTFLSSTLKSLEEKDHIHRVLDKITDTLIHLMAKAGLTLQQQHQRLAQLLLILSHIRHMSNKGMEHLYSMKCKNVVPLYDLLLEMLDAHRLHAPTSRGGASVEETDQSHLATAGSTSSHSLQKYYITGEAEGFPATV

Consider `OC(c1ccc(Cl)cc1)(c1ccc(Cl)cc1)c1cccnc1`, for which the compound was classed as inactive in assay [1], in assay [2], in assay [3], in assay [4], in [5] and in assay [6]. Also, the compound was classed as inactive in assay [7], in assay [8], in assay [9], in [10], in [11] and in assay [12]. The outcome in assay [13] was inactive.
As to `O=C(O)c1cc(I)cc(I)c1I`, the compound was classed as inactive in assay [1], in assay [2], in assay [4], in assay [5], in [14] and in assay [15]. Moreover, the compound was classed as inactive in [16], in assay [10], in assay [11], in [12] and in assay [13].
On to `O=C(O)COc1cc(Cl)c(Cl)cc1Cl`, for which the outcome in assay [2], in [3], in assay [4], in assay [14], in assay [16] and in [10] was inactive. Besides, the compound was classed as inactive in assay [11], in assay [12] and in assay [13].
In the case of `Clc1cccc(Cl)c1`, the compound was called inactive in assay [2], in assay [4], in assay [5], in assay [17], in [14] and in [10]. The result in assay [11], in assay [12] and in assay [13] was inactive.
Turning to `Clc1cc(C(Cl)(Cl)Cl)cnc1Cl`, the call in assay [18], in assay [2], in assay [4], in assay [17], in assay [6] and in [19] was inactive. Also, the result in [7], in [10] and in [11] was inactive. The half-maximal activity concentration (AC50) is 44.8 µM (active) in assay [12] and 55.5 µM (active) in assay [13].
Consider `Clc1cccc(Cl)c1Cl`, for which the compound was classed as inactive in assay [18], in assay [2], in assay [17], in assay [19], in assay [10] and in [11]. For the same compound, the compound was classed as inactive in assay [12] and in assay [13].

The record behind these values is PubChem BioAssay (EPA / NIEHS).
